Bioassay records: PubChem, National Center for Advancing Translational Sciences (NCATS)
The list is not random: actives were taken first. Their share in the collection is about 12%.
BAZ2B inh = inhibitors of human BAZ2B bromodomain | Q9UIF8 | AlphaScreen BAZ2B-H3K14Ac peptide displacement | Potency, µM (titrated, usually from 114 µM), inactives show at the top dose activity change, negative = inhibition, actives largely listed as inhibitors | 360,000 compounds, 4.4% hits; also: potency is read from the fitted curve at half-maximal effect; % is scaled to controls: 0 for no effect and ±100 for the full control effect; nearly all actives have a fitted effect of over 60% in size
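BAZ2B (50 nM) with biotin-H3(5-23)K14Ac peptide (50 nM) in PBS pH 7.4, 0.01% Tween-20, preformed 30 min, then compound 30 min at room temperature; top concentration 110uM. AlphaScreen streptavidin donor/nickel chelate acceptor beads (10 ug/mL final), 20 min dark, signal read.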
PLK1 PBD inh = PLK1 (human) polo-box domain binding inhibition. P53350. Plk1 PBD binding of FITC phosphopeptide, fluorescence polarization. Potency, µM, inactives show max response, negative = inhibition, most hits filed as inhibitors. 360,000 compounds, 2.8% hits; also: potency is read from the fitted curve at half-maximal effect; series mostly up to about 57 µM; % is scaled to controls: 0 for no effect and ±100 for the full control effect; nearly all actives have a fitted effect of over 65% in size
JMJD2A Tudor = blocks the human JMJD2A Tudor domain; Potency, µM (top dose mostly 114 µM), for inactives: at the highest dose activity change, negative = inhibition, most hits filed as inhibitors; AlphaScreen JMJD2A-Tudor / H3K4me3 peptide binding; 390,000 compounds, 4.4% hits; also: potency is read from the fitted curve at half-maximal effect; % is scaled to controls: 0 for no effect and ±100 for the full control effect; nearly all actives have a fitted effect of over 50% in size
HP1b chromo inh = blocks HP1-beta chromodomain binding to methylated histone tails. P83916. AlphaScreen HP1-beta / biotin-H3K9me3 peptide binding. Potency, µM (series often up to 114 µM), inactives show at the highest dose activity change, negative = inhibition, usual class: inhibitors. 390,000 compounds, 0.56% hits; also: potency is read from the fitted curve at half-maximal effect; nearly all actives have a fitted effect of over 70% in size
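HP1-beta protein (50 nM final) preincubated 30 min at room temperature with biotinylated H3(1-18)K9me3 peptide (50 nM) in PBS pH 7.4, 0.01% Tween-20, then compound added for 30 min. AlphaScreen streptavidin donor/nickel chelate acceptor beads (10 ug/mL final), 30 min dark, luminescence read.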
PI5P4K alpha inh = blocks human PI5P4K alpha kinase activity; PI5P4Kalpha enzyme, ADP-Glo luminescence, 60 min; hits give low values; max response, %; 330,000 compounds, 1.2% hits; AID 652105; active = max response of -50% or lower; inconclusive = between -30% and -50%; inactive = -30% or higher; also: value at the top dose of about 77 µM; % is scaled to controls: 0 for no effect and ±100 for the full control effect
Target sequence (P48426 whole entry, looked up): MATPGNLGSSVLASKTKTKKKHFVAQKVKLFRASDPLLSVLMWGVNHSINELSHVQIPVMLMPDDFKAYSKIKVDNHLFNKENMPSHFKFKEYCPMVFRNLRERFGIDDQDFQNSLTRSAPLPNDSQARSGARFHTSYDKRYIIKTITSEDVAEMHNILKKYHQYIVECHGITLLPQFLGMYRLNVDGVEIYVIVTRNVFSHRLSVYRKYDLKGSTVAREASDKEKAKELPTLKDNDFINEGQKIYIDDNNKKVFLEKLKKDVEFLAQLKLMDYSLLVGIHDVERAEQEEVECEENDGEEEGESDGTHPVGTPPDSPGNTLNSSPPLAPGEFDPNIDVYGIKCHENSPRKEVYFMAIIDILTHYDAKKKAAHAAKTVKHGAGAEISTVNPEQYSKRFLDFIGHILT
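Quantitative HTS of the MLSMR library against PI5P4Kalpha with substrate. ATP added last at 5 microM final; room temperature, 60 minutes. Remaining ATP depleted, ADP converted and read as luminescence.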
G9a block = blocks human histone lysine methyltransferase G9a; G9a H3K9 monomethylation, AlphaScreen, 2 h; Potency, µM (series often up to 102 µM), for inactives: top-dose activity, negative = inhibition, hits mostly inhibitors; 350,000 compounds, 8.8% hits; AID 504332; also: potency is read from the fitted curve at half-maximal effect; % is scaled to controls: 0 for no effect and ±100 for the full control effect; nearly all actives have a fitted effect of over 75% in size
Target sequence (Q96KQ7 913-1193 limits assumed): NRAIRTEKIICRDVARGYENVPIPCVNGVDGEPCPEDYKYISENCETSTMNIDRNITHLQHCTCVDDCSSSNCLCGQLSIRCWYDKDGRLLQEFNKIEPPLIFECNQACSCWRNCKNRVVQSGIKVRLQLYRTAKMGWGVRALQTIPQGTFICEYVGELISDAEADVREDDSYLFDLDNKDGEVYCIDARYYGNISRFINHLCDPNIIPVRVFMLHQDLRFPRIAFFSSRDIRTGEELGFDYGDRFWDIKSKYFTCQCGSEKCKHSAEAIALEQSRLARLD
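G9a (20 nM) was preincubated 15 min with compound, then reacted 2 h at room temperature with 500 nM biotin-H3K9 peptide and 20 µM SAM. Monomethyl-H3K9 detected by AlphaScreen using anti-H3K9me1 antibody.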
The depositor's hits bear a star; u = inconclusive; x = no result given; [ ] = remark or other dose. Unless noted, calls follow the shape of the dose curve; as a rule, active = well fitted curve in the direction sought with a large enough effect; inconclusive = small, poorly fitted or top-dose-only effect, or another doubt; inactive = no such curve, though single readings can be large; an effect the other way counts as inactive or inconclusive.

SMILES	BAZ2B inh	PLK1 PBD inh	JMJD2A Tudor	HP1b chromo inh	PI5P4K alpha inh	G9a block
O=C(NC(=S)Nc1ccccc1N1CCCC1)c1ccccc1Br	11.2µM*	x	x	x	x	10µM*
CS(=O)(=O)N1CCC2(CC1)CN(Cc1ccncc1)C2	x	x	x	x	x	4.1%[12.7 µM]
CCCCn1c(-c2ccoc2C)n[nH]c1=S	1.9%	-14.1%	7.94µM*	8.9%	-4.7	3.98µM*
CSCCC(=O)Nc1cc(S(=O)(=O)N2CCOCC2)ccc1N1CCN(C)CC1	-1.9%	-16.5%	-16.1%	18.9%	-8.7	u
O=C(O)Cn1cc(/C=C2\C(=O)NC(=O)N(Cc3ccco3)C2=O)c2ccccc21	70.8µM*	9.47µM*	79.4µM*	-30.5%	u	15.8µM*
Cc1ccc2c(c1)CC1(CN2C)C(=O)NC(=O)N(c2ccccc2C)C1=O (stereo unspecified)	-4.5%	-18.9%	-4.7%[57.1 µM]	34.0%	-2.8	10µM*
CCOC(=O)[C@]12Cc3cc(OC)ccc3[C@H]1N(C(C)C)C(=O)c1cc(OC)ccc12	x	8.44µM*	x	x	2.2	x
Cc1cc2c(C(C)C)c(O)c(O)c(C=O)c2c(O)c1-c1c(C)cc2c(C(C)C)c(O)c(O)c(C=O)c2c1O	15.8µM*	x	x	x	x	9.47µM*
C[n+]1cccc(C(=O)N/N=C/c2ccc3c(c2)OCO3)c1	50.1µM*	-0.6%	-4.3%	3.2%	2.0	u
CCOC(=O)[C@]12Cc3cc4ccccc4cc3[C@H]1N(Cc1ccccc1)C(=O)c1ccccc12	x	11.9µM*	x	x	-1.4	x
Cc1cc(/C=C2/C(=O)NC(=O)N(Cc3ccco3)C2=O)c(C)n1-c1ccccc1O	35.5µM*	-24.1%	u	-8.2%	u	x
CCOc1ccccc1NC(=O)c1cccn(Cc2ccccc2C)c1=O	3.3%	x	-10.3%	20.1%[57 µM]	x	17.1%[59 µM]
CC12NC(Cc3ccccc31)c1ccccc12 (stereo unspecified)	x	x	x	x	x	-26.9%[59 µM]
CC(C)CC(CN)CC(=O)O (stereo unspecified)	x	x	x	x	x	-2.0%[2.33 µM]
O=C1NC(=S)NC(=O)C1=Cc1c(Cl)cccc1Cl	x	4.74µM*	-12.4%	3.7%[57 µM]	u	x
O=C1c2ccccc2-c2c1nc1c([n+]2[O-])CCCC1	0.8%	1.9%	6.5%	32.8%	-7.2	u
O=C(Nc1ccc(F)c([N+](=O)[O-])c1)c1cccn(Cc2ccccc2)c1=O	-2.3%	x	-7.1%	12.4%	x	1.9%[59 µM]
CN(C)c1ccc(CNC(=O)Cn2c(=O)oc3cc(S(=O)(=O)N4CCCCCC4)ccc32)cc1	25.1µM*	x	u	-33.2%	x	11.2µM*
N#Cc1ccc(CN2CC3(CCNCC3)C2)cc1	x	x	x	x	x	-3.6%[12.7 µM]
COC(=O)NC(=S)Nc1ccccc1NC(=S)NC(=O)OC	x	u	-24.1%	4.8%	-4.2	x
O=C(Nc1ccc(-c2nc3ccccc3c(=O)o2)cc1)c1ccco1	-4.9%	-4.2%	-21.2%	61.6%	-10.7	24.3%[59 µM]
[N-]=[N+]=CC(=O)OC[C@H](N)C(=O)O	3.7%	-4.7%	31.6µM*	29.1%	-1.8	14.8%
CN1C(=O)[C@@H](NC(=O)c2cc3ccccc3[nH]2)N=C(c2ccccc2)c2ccccc21	x	x	x	x	x	5.2%[59 µM]
COC(=O)c1c(Sc2ccccc2)c2ccccc2n1C	29.9%	-4.7%	81.2%	68.4%	4.0	24.0%[0.501 µM]
COc1ccc(OC)c(C(Nc2ccccc2)P(=O)(OC(C)C)OC(C)C)c1 (stereo unspecified)	-10.6%	6.6%	0.0%	18.8%	12.7	u
SMILES	BAZ2B inh	PLK1 PBD inh	JMJD2A Tudor	HP1b chromo inh	PI5P4K alpha inh	G9a block
Oc1ccccc1CN(CCc1ccccc1)Cc1ccccc1	u	6.4%	44.7µM*	-19.5%	14.6	-9.7%[0.501 µM]
O=C1C=C(N2CC2)c2ccccc2C1=O	x	15µM*	x	x	-66.2*	x
CCCCCOc1ccc(C)cc1CN(CCCl)CCCl	-6.1%	23.8µM*	-21.4%	28.8%	-0.7	x
O=C(c1cn(Cc2ccccc2)c2ccccc12)C1CC1	13.7%	26.7µM*	23.1%	29.6%	-5.4	38.0%[59 µM]
CN1/C(=C\C=C2C(=O)NC(=S)NC2=O)C(C)(C)c2ccccc21	u	-29.1%	-25.9%	-7.3%	-17.2	u
CCn1cc(C(=O)N[C@@H](C)C(=O)OC)c(=O)c2cc3c(cc21)OCO3	3.0%	-2.7%	-1.7%	47.5%	3.6	43.4%
Cc1ccc2c(c1)CC1(CN2C)C(=O)NC(=O)N(c2cccc(C)c2C)C1=O (stereo unspecified)	-2.3%	-23.8%	-15.2%	49.1%	-3.4	7.94µM*
c1ccc(SSc2ccccc2)cc1	114.5%	1.06µM*	118.6%	183.6%	-4.6	16.4%[59 µM]
CN(C)C(=O)Oc1cccc([N+](C)(C)C)c1	-17.4%	-1.0%	4.8%	50.6%	-2.4	-8.3%[59 µM]
Cc1cccn2c(=O)c(/C=C(\C#N)c3nc4ccccc4s3)c(Oc3ccc(F)cc3)nc12	-2.4%	x	-8.9%	47.2%	x	-25.2%[59 µM]
CN(C)c1ccc(C=C2C=CC=C2)cc1	x	-16.4%	17.8µM*	22.4µM*	-18.3	x
